Env fusion inh – inhibitors of HIV-1 Env-driven cell-cell fusion, primary screen, HeLa-JRFL effector, CEM21 target cells, luciferase. inhibition, % at 12.3 µM. hit rate 1.1% among 360,000;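 active means mean replicate inhibition score of at least 50 and every replicate individually at or above 50; inconclusive means only one of the two criteria met; inactive means mean below 50 and not all replicates reaching 50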
Wnt bcat act – Wnt/beta-catenin pathway activators, primary screen, cell-based, plate reader, single point. Wnt/beta-catenin reporter cell assay, activator. activation, % at 9.35 µM. hit rate 1.2% among 300,000; in the data active means activation above about 30%, passing the limit was not always enough; inconclusive means no clear call, values can overlap the other calls
MITF act – activators of MITF-driven TRPM1 promoter reporter, primary screen, cell-based, SK-MEL-5, luciferase, single point | hit rate 0.75% among 300,000 | SK-MEL-5 TRPM1-promoter luciferase, 24 h; % of positive control, neutral wells = 0 | activation, % at 12.5 µM;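 active means mean activation of at least 80% with every replicate also reaching 80%; inconclusive means mean reaches 80% but some replicate falls short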
CFTR F508del cor – F508del CFTR correction, initial screen, CFBE line, single point | CFBE cells, YFP halide quenching; stimulated with forskolin plus potentiator P3; % fluorescence drop versus neutral controls | activity (quench increase), % at 7.58 µM | hit rate 0.36% among 350,000;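 active means mean added fluorescence quench of at least 8% versus neutral control, with both replicates also reaching 8%; inconclusive means only one of the mean or replicate conditions met; inactive means mean below 8% and not both replicates reaching 8%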;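 further: cells transiently co-express mutant CFTR-F508del with the halide-sensitive YFP; corrector assay measuring rescue of mutant channel to the surface after 24 h compound exposure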
INS-1E GSIS act – GLuc luminescence reporter in INS-1E cells, primary screen for activators of glucose-dependent secretion of insulin. AID 743287, 2014. hit rate 0.61% among 370,000. INS-1E GLuc reporter insulin secretion, 2-3 h. activation, % at 16.6 µM;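 active means lowest replicate activation of at least 40%, so every replicate reaches that level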
Of the large screens only hits and unclear results are named; the others gave an inactive call. Only some compounds are listed: those with a hit (about 2.7% of all), similar ones and a draw of the others.

Cc1cc([N+](=O)[O-])c(Cl)cc1NC(=O)C(C)C	none (no result: CFTR F508del cor)
CN(C)CCCN=Cc1c(O)n(CCc2ccc(F)cc2)c(=O)[nH]c1=O	Wnt bcat act 38.5 (no result: MITF act, CFTR F508del cor, INS-1E GSIS act)
CN1CCN(c2ccc([N+](=O)[O-])c3no[n+]([O-])c23)CC1	CFTR F508del cor 18.3
CCCN1[C@@H]2Cn3c(ccc(-c4ccc(OC)cc4)c3=O)[C@H]1[C@@H](C(=O)OC)[C@@H]2CO	none (no result: Env fusion inh, Wnt bcat act, MITF act)
CCc1ccc(N2C(=O)NC(=O)/C(=C\c3cccn3CCOc3ccc(C(C)C)cc3)C2=O)cc1	Wnt bcat act 34.1 (no result: CFTR F508del cor)
Cc1ccc2c(C)c3ccc4ccccc4c3c[n+]2c1	CFTR F508del cor 9.2 (no result: INS-1E GSIS act)
OC[C@H]1Nc2ccc(C#Cc3cccnc3)cc2[C@H]2NCC[C@H]21	none (no result: Env fusion inh, Wnt bcat act, MITF act)
COCCNC(=O)N1[C@H]2CC[C@@H]1C(C(=O)OC)=C(c1ccc(-c3ccccc3)c(F)c1)C2	Env fusion inh 57.4 (no result: INS-1E GSIS act)
C=C1C(=O)O[C@@H]2C[C@@H](C)[C@@H]3C=CC(=O)[C@@]3(C)[C@@H](OC(=O)CC(=O)O[C@H]3[C@@H]4C(=C)C(=O)O[C@@H]4C[C@@H](C)[C@@H]4C=CC(=O)[C@]43C)[C@H]12	Env fusion inh 108.9 (no result: INS-1E GSIS act)
C[C@]12CC[C@H](O)C[C@H]1CC[C@@H]1[C@@H]2CC[C@]2(C)[C@@H](C3=CC(=O)OC3)CC[C@]12O	Env fusion inh inconclusive (no result: INS-1E GSIS act)
C[C@H](CO)N1C[C@H](C)[C@H](CN(C)C(=O)Oc2ccccc2)OCc2ccccc2-c2c(n(C)c3ccccc23)C1=O	none (no result: Env fusion inh, Wnt bcat act, MITF act)
O=C(O)[C@H]1[C@H](CO)[C@H]2Cn3c(ccc(-c4ccccc4)c3=O)[C@@H]1N2CC1CCCCC1	none (no result: Env fusion inh, Wnt bcat act, MITF act)
O=C(O)[C@@H]1[C@@H](CO)[C@@H]2Cn3c(ccc(-c4ccncc4)c3=O)[C@H]1N2C(=O)C1CC1	Env fusion inh inconclusive (no result: Wnt bcat act, MITF act, CFTR F508del cor)
CN(C)C(=O)Oc1c(Cl)cc(Cl)c2cccnc12	Wnt bcat act 48.1
COC1CC2C=C(C)C=CC=CC(=O)NC(c3ccccc3)CC=CCCC(O)CC(=O)C2=C1O (configuration not stated)	Env fusion inh 91.8, CFTR F508del cor 12.3 (no result: MITF act, INS-1E GSIS act)
CNc1cc(Cl)c2nonc2c1[N+](=O)[O-]	INS-1E GSIS act 51.0
CC1CC(C)(O)CC(C(O)CC2CC(=O)NC(=O)C2)C1=O (configuration not stated)	Env fusion inh 97.8 (no result: MITF act)
Cn1cc(C(=O)OCC(=O)N2CCCCC2)c2ccccc21	Wnt bcat act 50.5
CN(C(=O)Oc1ccc(Cl)c2cccnc12)c1ccccc1	none (no result: Env fusion inh, Wnt bcat act, CFTR F508del cor)
Cc1ccccc1-c1ccc([C@@H]2[C@H]3CN(C(=O)Cc4ccccn4)CCCCN3[C@H]2CO)cc1	none (no result: Env fusion inh, Wnt bcat act, MITF act)
N#Cc1cccc(-c2ccc([C@H]3[C@H]4CN(C(=O)Cc5cccnc5)CCCCN4[C@H]3CO)cc2)c1	none (no result: Env fusion inh, Wnt bcat act, MITF act)
COc1ccc(C2c3c(nc(C)[nH]c3=O)Oc3c2c(=O)oc2ccccc32)cc1 (configuration not stated)	Wnt bcat act 35.5 (no result: MITF act)
NC(N)=N/N=C/c1ccc(N(c2ccccc2)c2ccccc2)cc1	INS-1E GSIS act 320.8
O=C(Cc1ccncc1)N1CCCCN2[C@H](CO)[C@@H](c3ccc(C#Cc4ccccc4F)cc3)[C@H]2C1	none (no result: Env fusion inh, Wnt bcat act, MITF act)
O=C(Cc1cccnc1)N1CCCCN2[C@H](CO)[C@H](c3ccc(/C=C/c4ccccc4)cc3)[C@H]2C1	none (no result: Env fusion inh, Wnt bcat act, MITF act)
CC12CCC(O)CC1CCC1C2CCC2(C)C(C3=CC(=O)OC3)C(O)CC12O (configuration not stated)	Env fusion inh 73.6 (no result: MITF act, INS-1E GSIS act)
CCCC/C(C)=C/[C@@H](NP(=O)(c1ccccc1)c1ccccc1)c1ccccc1	Env fusion inh 84.1
CN(C)CCCN=Cc1c(O)n(CCc2ccccc2)c(=O)[nH]c1=O	none (no result: Wnt bcat act, MITF act, CFTR F508del cor, INS-1E GSIS act)
COc1ccc(C#Cc2ccc([C@@H]3[C@H](CO)N4CCCCN(C(=O)Cc5ccncc5)C[C@@H]34)cc2)cc1	none (no result: Env fusion inh, Wnt bcat act, MITF act)
CC12CCC(O)CC1CCC1C2CCC2(C)C(C3=CC(=O)OC3)CCC12O (configuration not stated)	Env fusion inh 86.6 (no result: MITF act)
CC(Cc1ccccc1)/[N+]([O-])=C\c1ccc(C(F)(F)F)cc1 (configuration not stated)	MITF act 115.4 (no result: INS-1E GSIS act)
COC1/C=C/C=C(\C)Cc2cc(O)c(Cl)c(c2)N(C)C(=O)CC(OC(=O)C(C)C)C2(C)OC2C(C)C2CC1(O)NC(=O)O2 (configuration not stated)	Env fusion inh 56.3
C=C1[C@@H](C)[C@H]2[C@H](Cc3ccccc3)NC(=O)[C@]23OC(=O)/C=C/[C@H](O)CCC[C@@H](C)C/C=C/[C@H]3[C@@H]1O	Env fusion inh 68.9 (no result: INS-1E GSIS act)
CCOc1ccc(C2CC(c3c(O)n(C)c(=O)n(C)c3=O)=NN2)cc1 (configuration not stated)	Wnt bcat act 30.1 (no result: MITF act)
O=C(Cc1ccccc1)N1CC2(C1)[C@H](c1ccccc1)[C@@H](CO)N2Cc1cccc(F)c1	CFTR F508del cor inconclusive (no result: Env fusion inh, Wnt bcat act, MITF act)
CCCN1[C@@H]2c3cccc(=O)n3C[C@H]1[C@H](CO)[C@H]2C(=O)N(C)C	none (no result: Wnt bcat act, MITF act, CFTR F508del cor)
COC(=O)C1=C(c2ccc(F)cc2OCc2ccccc2)C[C@@H]2CC[C@H]1N2C(=O)NC1Cc2ccccc2C1	Env fusion inh 57.2
COc1ccc(/C=N\N=C(N)N)cc1	none (no result: CFTR F508del cor)
CCCCCP(=O)(O)c1ccccc1	none (no result: Wnt bcat act, MITF act, CFTR F508del cor, INS-1E GSIS act)
O=P(Oc1ccc(Cl)cc1)(N1CC1)N1CC1	none (no result: INS-1E GSIS act)
O=C([C@H]1N[C@H]2c3cccc(=O)n3C[C@H]2[C@@H]1CO)N1CCCCC1	none (no result: Env fusion inh, Wnt bcat act, MITF act, CFTR F508del cor)
COC(=O)[C@@H]1[C@@H](CO)[C@@H]2Cn3c(ccc(-c4cccnc4)c3=O)[C@H]1N2S(=O)(=O)c1ccccc1C	none (no result: Wnt bcat act, MITF act, CFTR F508del cor)
CCCC#Cc1ccc([C@@H]2[C@H]3CN(C(=O)Cc4ccccn4)CCCCN3[C@H]2CO)cc1	none (no result: Env fusion inh, Wnt bcat act, MITF act)
O=[N+]([O-])c1ccc(N(CCO)CCO)c2c1no[n+]2[O-]	none (no result: MITF act, INS-1E GSIS act)
COC(=O)[C@H]1[C@H](CO)[C@H]2Cn3c(ccc(-c4ccccc4)c3=O)[C@@H]1N2CC1CCCCC1	none (no result: Env fusion inh, Wnt bcat act, MITF act)
O=P(Oc1ccc(-c2ccccc2)cc1)(N1CC1)N1CC1	CFTR F508del cor 9.9 (no result: Env fusion inh, INS-1E GSIS act)
COC(=O)C1=C(c2ccc(-c3ccccc3)c(F)c2)C[C@@H]2CC[C@H]1N2C(=O)NCCOc1ccccc1	none (no result: INS-1E GSIS act)
Cc1ccccc1-[n+]1c(-c2ccccc2)cc(-c2ccccc2)cc1-c1ccccc1	Env fusion inh 67.8
COC(=O)[C@@H]1[C@@H](CO)[C@@H]2Cn3c(ccc(-c4cccc(OC)c4)c3=O)[C@H]1N2CC1CC1	none (no result: Env fusion inh, Wnt bcat act, MITF act, CFTR F508del cor)
COC1C(O)C(C)OC(OC2CCC3(C)C(CCC4C3C(O)CC3(C)C(C5=CC(=O)OC5)CCC43O)C2)C1O (configuration not stated)	Env fusion inh 86.2 (no result: MITF act, INS-1E GSIS act)
C[C@]1(O)CC[C@H]2[C@@H]3CCC4=CC(=O)CC[C@]4(C)[C@@]3(F)[C@@H](O)C[C@@]21C	INS-1E GSIS act 80.4 (no result: Env fusion inh)
Cn1cc(C(=O)OCC(=O)Nc2ccccc2)c2ccccc21	none (no result: Env fusion inh)
